# In article PMC7862700, “An all-to-all approach to the identification of sequence-specific readers for epigenetic DNA modifications on cytosine”:
# Assays:
# Experiment in all cases: DAPPL (digital affinity profiling via proximity ligation, sequencing); 10 mM Tris-HCl pH 7.5, 50 mM NaCl, 1 mM DTT, 4% glycerol, room temperature, 30 min; GST-TFs on glutathione beads, 16-mer random dsDNA library, 0.1% formaldehyde crosslink after washing; high values mean tight binding
# FEV = molecular target: T1, FEV (Homo sapiens, UniProt Q99581 1-238); details: protein: recombinant; tags: N-terminal GST; dsDNA, one strand shown
# T1 sequence: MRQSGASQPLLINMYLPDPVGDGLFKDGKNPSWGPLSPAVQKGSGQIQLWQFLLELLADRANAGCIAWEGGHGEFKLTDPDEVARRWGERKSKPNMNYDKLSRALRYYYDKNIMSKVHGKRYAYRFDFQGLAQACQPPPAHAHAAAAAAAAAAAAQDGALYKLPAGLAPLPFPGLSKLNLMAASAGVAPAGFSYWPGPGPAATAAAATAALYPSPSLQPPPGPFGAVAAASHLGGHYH
# In short: (§1)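 In yeast, human transcription factors were expressed with a GST fusion, then pulled down on glutathione beads and given DNA barcodes. Pooled with a tag-only sample, they were exposed to 200 nmole of a 16-mer random double-stranded DNA library (Tris/NaCl/DTT/glycerol buffer, room temperature, 30 min), washed, crosslinked with 0.1% formaldehyde, proximity-ligated using BsaI/T4 ligase for 1 h at 37 °C, PCR-amplified and read on an Illumina NextSeq500. Each hexamer's frequency of reads for a factor, divided by the matching frequency for the tag-only sample, gives the binding signal.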
# ETV5 = ETV5 (Homo sapiens, UniProt P41161 1-510); details: protein: recombinant; tags: N-terminal GST; dsDNA, one strand shown
# In short: as §1
# HSF1 = HSF1 (Homo sapiens, UniProt Q00613 1-529); details: protein: recombinant; tags: N-terminal GST; chain copies: 3; dsDNA, one strand shown
# In short: as §1
# SPIC = molecular target: T2, SPIC (Homo sapiens, UniProt Q8N5J4 1-248); details: protein: recombinant; tags: N-terminal GST; dsDNA, one strand shown
# T2 sequence: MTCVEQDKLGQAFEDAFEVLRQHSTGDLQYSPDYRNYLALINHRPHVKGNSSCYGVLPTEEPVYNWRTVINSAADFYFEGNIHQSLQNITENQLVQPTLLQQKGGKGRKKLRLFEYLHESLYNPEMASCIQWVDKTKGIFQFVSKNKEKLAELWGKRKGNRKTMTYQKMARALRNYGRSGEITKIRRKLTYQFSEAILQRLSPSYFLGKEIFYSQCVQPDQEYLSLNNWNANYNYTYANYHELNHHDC
# In short: as §1
# ELF4 = ELF4 (Homo sapiens, UniProt Q99607 1-663); details: protein: recombinant; tags: N-terminal GST; dsDNA, one strand shown
# In short: as §1
# ELK4 = molecular target: T3, ELK4 (Homo sapiens, UniProt P28324-2 1-405); details: protein: recombinant; tags: N-terminal GST; dsDNA, one strand shown
# T3 sequence: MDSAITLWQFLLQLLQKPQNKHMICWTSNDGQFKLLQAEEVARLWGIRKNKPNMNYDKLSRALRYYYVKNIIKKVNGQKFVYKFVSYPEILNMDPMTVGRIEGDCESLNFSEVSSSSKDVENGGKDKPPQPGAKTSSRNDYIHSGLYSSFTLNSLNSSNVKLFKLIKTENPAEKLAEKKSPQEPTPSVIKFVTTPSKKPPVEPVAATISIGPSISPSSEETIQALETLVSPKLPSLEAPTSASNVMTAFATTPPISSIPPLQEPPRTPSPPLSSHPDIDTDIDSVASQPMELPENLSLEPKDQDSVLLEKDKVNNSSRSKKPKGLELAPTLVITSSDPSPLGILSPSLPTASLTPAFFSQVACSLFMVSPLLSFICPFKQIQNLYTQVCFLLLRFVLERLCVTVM
# In short: as §1
# ETV2 = molecular target: T4, ETV2 (Homo sapiens, UniProt O00321 1-342); details: protein: recombinant; tags: N-terminal GST; dsDNA, one strand shown
# T4 sequence: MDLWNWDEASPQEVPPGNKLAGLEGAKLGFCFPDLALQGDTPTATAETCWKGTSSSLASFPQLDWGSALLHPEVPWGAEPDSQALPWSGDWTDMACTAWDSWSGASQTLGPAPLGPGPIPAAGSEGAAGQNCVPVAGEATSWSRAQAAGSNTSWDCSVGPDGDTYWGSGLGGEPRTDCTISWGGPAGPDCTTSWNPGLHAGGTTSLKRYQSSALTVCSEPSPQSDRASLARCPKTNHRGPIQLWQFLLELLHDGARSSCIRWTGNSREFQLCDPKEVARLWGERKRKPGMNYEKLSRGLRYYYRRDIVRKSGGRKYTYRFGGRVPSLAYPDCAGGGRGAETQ
# In short: as §1
# ELF3 = molecular target: T5, ELF3 (Homo sapiens, UniProt P78545 1-371); details: protein: recombinant; tags: N-terminal GST; dsDNA, one strand shown
# T5 sequence: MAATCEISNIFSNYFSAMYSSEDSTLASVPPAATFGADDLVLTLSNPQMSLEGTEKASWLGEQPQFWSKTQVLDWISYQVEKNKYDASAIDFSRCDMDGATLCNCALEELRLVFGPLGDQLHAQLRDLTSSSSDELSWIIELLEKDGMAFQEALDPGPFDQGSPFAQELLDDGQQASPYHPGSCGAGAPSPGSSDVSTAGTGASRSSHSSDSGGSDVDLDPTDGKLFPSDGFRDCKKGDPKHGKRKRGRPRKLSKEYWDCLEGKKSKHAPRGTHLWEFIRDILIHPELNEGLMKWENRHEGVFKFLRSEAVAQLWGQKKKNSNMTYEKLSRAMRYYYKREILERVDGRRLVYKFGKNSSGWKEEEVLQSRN
# In short: as §1
# ETV1 = ETV1 (Homo sapiens, UniProt P50549 1-477); details: protein: recombinant; tags: N-terminal GST; dsDNA, one strand shown
# In short: as §1
# ERF = molecular target: T6, ERF (Homo sapiens, UniProt P50548 1-548); details: protein: recombinant; tags: N-terminal GST; dsDNA, one strand shown
# T6 sequence: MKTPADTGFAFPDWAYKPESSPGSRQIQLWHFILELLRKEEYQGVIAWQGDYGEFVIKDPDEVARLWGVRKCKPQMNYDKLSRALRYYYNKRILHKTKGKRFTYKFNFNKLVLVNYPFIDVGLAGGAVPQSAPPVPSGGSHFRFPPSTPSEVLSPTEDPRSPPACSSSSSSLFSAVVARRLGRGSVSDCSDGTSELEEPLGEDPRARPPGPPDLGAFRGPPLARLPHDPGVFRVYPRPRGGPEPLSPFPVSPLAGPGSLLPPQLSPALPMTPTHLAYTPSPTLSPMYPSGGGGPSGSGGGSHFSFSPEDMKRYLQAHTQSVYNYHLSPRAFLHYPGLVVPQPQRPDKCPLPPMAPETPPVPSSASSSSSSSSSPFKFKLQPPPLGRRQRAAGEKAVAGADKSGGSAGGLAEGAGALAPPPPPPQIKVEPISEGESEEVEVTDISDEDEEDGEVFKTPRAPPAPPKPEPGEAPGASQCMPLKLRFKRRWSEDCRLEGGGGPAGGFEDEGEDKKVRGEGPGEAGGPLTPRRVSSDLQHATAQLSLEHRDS
# In short: as §1
# ETV3L = molecular target: T7, ETV3L (Homo sapiens, UniProt Q6ZN32 1-361); details: protein: recombinant; tags: N-terminal GST; dsDNA, one strand shown
# T7 sequence: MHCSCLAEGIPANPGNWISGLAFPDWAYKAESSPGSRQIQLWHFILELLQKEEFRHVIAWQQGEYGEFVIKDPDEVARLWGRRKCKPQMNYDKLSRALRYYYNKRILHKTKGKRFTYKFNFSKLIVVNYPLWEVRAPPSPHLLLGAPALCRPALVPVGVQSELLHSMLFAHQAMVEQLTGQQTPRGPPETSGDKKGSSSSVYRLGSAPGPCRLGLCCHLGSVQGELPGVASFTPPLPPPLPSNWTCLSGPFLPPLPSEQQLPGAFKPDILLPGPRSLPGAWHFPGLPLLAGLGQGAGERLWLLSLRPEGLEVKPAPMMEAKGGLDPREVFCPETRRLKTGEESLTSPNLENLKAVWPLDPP
# In short: as §1
# ETS2 = molecular target: T8, ETS2 (Homo sapiens, UniProt P15036 1-469); details: protein: recombinant; tags: N-terminal GST; dsDNA, one strand shown
# T8 sequence: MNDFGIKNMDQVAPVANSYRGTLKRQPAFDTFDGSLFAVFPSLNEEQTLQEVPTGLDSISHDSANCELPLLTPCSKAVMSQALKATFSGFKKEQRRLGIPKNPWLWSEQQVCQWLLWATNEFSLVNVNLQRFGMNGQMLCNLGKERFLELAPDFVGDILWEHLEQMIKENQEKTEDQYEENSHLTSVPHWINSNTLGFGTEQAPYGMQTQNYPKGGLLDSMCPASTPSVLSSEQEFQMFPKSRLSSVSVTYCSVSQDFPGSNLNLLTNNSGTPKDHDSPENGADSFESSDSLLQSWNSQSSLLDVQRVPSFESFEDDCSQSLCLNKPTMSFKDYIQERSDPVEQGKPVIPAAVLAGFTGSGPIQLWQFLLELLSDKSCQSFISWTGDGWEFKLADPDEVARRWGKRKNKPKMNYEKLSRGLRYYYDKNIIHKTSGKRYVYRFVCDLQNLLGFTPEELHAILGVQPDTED
# In short: as §1
# SPDEF = molecular target: T9, SPDEF (Homo sapiens, UniProt O95238 1-335); details: protein: recombinant; tags: N-terminal GST; dsDNA, one strand shown
# T9 sequence: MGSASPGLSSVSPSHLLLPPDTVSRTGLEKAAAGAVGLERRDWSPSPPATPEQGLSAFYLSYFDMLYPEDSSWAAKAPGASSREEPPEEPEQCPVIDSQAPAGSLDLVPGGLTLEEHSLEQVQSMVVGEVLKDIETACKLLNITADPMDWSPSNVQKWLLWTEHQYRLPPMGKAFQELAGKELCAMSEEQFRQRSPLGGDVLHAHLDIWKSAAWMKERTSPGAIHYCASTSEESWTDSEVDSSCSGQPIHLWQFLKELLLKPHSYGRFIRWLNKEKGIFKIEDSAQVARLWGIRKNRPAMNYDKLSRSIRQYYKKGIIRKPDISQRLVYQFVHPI
# In short: as §1
# ETV7 = molecular target: T10, ETV7 (Homo sapiens, UniProt Q9Y603 1-341); details: protein: recombinant; tags: N-terminal GST; dsDNA, one strand shown
# T10 sequence: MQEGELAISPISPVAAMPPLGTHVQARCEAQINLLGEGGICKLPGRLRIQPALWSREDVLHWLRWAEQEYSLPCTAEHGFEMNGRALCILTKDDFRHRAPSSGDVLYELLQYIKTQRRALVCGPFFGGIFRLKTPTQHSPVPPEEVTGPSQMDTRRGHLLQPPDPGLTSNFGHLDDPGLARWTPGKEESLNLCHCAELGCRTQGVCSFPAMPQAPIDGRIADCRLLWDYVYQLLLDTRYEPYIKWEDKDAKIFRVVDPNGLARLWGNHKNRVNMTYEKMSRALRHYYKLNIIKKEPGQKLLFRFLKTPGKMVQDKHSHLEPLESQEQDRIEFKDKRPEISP
# In short: as §1
# ELF5 = molecular target: T11, ELF5 (Homo sapiens, UniProt Q9UKW6-2 1-255); details: protein: recombinant; tags: N-terminal GST; dsDNA, one strand shown
# T11 sequence: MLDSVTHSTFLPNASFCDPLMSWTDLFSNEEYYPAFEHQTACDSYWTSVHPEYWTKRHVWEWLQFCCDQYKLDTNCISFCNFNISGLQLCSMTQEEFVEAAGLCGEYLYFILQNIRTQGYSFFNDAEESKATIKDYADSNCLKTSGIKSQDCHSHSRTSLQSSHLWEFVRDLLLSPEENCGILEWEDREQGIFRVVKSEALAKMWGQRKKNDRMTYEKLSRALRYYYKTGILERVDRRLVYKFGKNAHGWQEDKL
# In short: as §1
# ETV3 = molecular target: T12, ETV3 (Homo sapiens, UniProt P41162-2 1-143); details: protein: recombinant; tags: N-terminal GST; dsDNA, one strand shown
# T12 sequence: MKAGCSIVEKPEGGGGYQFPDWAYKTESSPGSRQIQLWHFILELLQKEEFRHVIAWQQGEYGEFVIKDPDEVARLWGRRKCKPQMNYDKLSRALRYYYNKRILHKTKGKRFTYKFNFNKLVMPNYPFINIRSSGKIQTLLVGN
# In short: as §1
# ETV6 = ETV6 (Homo sapiens, UniProt P41212 1-452); details: protein: recombinant; tags: N-terminal GST; dsDNA, one strand shown
# In short: as §1
# ETV1, sequence (P50549 whole entry): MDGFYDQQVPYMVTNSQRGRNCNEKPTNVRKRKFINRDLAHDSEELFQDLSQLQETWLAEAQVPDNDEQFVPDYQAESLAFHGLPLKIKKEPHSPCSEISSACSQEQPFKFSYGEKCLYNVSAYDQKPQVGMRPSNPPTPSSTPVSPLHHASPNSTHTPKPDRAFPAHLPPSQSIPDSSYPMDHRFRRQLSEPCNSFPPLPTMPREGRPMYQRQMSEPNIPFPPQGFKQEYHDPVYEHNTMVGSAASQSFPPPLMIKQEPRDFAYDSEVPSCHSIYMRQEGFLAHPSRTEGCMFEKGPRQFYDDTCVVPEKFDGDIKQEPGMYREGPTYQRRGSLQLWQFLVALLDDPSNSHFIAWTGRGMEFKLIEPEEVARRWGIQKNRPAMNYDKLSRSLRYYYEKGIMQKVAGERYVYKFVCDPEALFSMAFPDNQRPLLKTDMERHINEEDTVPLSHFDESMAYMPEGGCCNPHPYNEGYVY
# ETV5, sequence (P41161 whole entry): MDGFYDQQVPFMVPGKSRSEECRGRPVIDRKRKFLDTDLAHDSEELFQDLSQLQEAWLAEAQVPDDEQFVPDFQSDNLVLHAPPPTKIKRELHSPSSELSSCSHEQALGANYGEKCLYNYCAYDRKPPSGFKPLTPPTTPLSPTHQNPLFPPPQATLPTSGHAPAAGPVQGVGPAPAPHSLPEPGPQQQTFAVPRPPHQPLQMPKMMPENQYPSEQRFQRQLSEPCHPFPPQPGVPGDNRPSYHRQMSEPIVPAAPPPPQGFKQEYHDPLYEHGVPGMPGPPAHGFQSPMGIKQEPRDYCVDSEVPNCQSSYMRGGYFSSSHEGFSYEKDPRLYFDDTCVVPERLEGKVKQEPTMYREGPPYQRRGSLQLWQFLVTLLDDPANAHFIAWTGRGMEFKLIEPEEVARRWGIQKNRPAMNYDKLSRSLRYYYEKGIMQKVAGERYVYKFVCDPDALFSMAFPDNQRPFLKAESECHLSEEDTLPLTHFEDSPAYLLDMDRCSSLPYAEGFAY
# HSF1, sequence (Q00613 whole entry): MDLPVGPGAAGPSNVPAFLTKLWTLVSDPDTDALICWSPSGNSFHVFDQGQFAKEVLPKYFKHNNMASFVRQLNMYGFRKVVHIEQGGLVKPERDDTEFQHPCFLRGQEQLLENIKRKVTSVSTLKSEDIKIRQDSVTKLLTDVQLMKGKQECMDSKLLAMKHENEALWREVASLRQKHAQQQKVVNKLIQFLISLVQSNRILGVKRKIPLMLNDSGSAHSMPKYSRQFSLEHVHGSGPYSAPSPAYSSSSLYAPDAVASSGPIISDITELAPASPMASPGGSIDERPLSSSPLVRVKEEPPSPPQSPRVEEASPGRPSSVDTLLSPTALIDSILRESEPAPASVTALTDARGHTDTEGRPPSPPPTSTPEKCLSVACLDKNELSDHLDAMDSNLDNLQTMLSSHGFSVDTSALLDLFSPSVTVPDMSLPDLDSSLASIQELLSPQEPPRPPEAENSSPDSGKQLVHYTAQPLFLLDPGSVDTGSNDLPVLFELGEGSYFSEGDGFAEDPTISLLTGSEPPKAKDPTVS
# ELF4, sequence (Q99607 whole entry): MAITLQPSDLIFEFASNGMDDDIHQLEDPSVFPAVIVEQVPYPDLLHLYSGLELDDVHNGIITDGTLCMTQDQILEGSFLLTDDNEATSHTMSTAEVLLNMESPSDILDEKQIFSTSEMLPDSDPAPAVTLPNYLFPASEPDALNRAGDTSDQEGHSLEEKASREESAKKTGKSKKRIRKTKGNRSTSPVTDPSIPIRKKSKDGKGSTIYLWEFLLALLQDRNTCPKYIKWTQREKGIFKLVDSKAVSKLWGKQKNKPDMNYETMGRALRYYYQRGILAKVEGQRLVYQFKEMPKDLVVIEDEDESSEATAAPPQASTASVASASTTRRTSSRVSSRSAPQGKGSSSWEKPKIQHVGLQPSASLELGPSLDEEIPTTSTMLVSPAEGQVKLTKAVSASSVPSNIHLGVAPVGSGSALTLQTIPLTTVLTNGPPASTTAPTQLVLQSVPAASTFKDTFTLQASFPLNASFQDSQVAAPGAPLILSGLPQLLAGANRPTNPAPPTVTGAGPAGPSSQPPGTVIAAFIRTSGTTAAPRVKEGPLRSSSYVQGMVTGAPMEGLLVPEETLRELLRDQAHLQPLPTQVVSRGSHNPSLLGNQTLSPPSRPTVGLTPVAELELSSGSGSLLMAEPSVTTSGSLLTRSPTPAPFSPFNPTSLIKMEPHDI
# ETV6, sequence (P41212 whole entry): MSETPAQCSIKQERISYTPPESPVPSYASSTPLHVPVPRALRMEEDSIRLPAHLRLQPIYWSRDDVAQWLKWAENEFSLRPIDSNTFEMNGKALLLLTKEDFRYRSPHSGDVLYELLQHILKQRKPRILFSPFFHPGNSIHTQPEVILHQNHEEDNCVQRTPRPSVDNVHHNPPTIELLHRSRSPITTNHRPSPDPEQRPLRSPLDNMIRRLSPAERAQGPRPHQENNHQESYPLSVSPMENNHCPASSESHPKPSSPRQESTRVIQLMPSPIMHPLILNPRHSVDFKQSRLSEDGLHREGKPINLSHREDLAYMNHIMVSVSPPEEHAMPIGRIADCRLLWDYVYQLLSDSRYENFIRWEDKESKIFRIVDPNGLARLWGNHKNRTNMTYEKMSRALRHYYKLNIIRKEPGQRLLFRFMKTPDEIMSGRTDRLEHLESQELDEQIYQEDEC
sequence,measurement,setting,value
GAAATG,binding signal,FEV,"1.77 fold enrichment (6-mer frequency, TF over GST control)"
same,binding signal,ETV5,"1.7 fold enrichment (6-mer frequency, TF over GST control)"
same,binding signal,HSF1,"1.1 fold enrichment (6-mer frequency, TF over GST control)"
same,binding signal,SPIC,"1.56 fold enrichment (6-mer frequency, TF over GST control)"
same,binding signal,ELF4,"1.49 fold enrichment (6-mer frequency, TF over GST control)"
same,binding signal,ELK4,"1.65 fold enrichment (6-mer frequency, TF over GST control)"
same,binding signal,ETV2,"1.55 fold enrichment (6-mer frequency, TF over GST control)"
same,binding signal,ELF3,"1.78 fold enrichment (6-mer frequency, TF over GST control)"
same,binding signal,ETV1,"1.58 fold enrichment (6-mer frequency, TF over GST control)"
same,binding signal,ERF,"1.5 fold enrichment (6-mer frequency, TF over GST control)"
same,binding signal,ETV3L,"1.59 fold enrichment (6-mer frequency, TF over GST control)"
same,binding signal,ETS2,"1.63 fold enrichment (6-mer frequency, TF over GST control)"
same,binding signal,SPDEF,"1.45 fold enrichment (6-mer frequency, TF over GST control)"
same,binding signal,ETV7,"1.6 fold enrichment (6-mer frequency, TF over GST control)"
same,binding signal,ELF5,"1.87 fold enrichment (6-mer frequency, TF over GST control)"
same,binding signal,ETV3,"1.68 fold enrichment (6-mer frequency, TF over GST control)"
same,binding signal,ETV6,"1.75 fold enrichment (6-mer frequency, TF over GST control)"
